According to PubChem BioAssay AID504452 (The Scripps Research Institute Molecular Screening Center, 2011):
The source made the active and inactive calls. Cut-off read from the data, not from the text of the source: active = activation above about 85%; inactive = the rest.

Target: Peroxisome proliferator-activated receptor gamma (Homo sapiens) (UniProt P37231)
Experiment: partial agonism at human PPARgamma receptor – cell-based, luciferase reporter, luminescence, primary screen (AID 504452);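 note: Cos-1 cells carrying PPARgamma and a response element luciferase reporter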
Details: cell-based PPARg luciferase reporter, at 5 µM, stronger effect = higher value; activation (% of full agonist control): measured here: relative to full agonist control

Sequence of Peroxisome proliferator-activated receptor gamma (Homo sapiens) (P37231 whole entry, looked up): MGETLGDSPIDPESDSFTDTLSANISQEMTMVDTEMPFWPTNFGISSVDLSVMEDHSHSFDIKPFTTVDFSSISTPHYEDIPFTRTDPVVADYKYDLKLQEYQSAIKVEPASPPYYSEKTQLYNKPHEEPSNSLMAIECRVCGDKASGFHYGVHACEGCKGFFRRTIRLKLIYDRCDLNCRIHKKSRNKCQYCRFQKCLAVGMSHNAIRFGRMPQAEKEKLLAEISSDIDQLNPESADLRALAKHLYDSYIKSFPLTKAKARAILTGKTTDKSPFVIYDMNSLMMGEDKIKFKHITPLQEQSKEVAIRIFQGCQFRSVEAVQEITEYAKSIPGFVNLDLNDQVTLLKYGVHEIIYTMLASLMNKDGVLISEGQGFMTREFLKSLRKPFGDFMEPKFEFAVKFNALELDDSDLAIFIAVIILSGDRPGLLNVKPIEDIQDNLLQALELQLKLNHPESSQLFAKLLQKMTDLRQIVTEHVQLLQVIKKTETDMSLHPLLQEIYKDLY

| SMILES | activation (% of full agonist control) | activation (% of partial agonist control) |
| --- | --- | --- |
| O=C(O)CCC(=O)N1CCc2cc(S(=O)(=O)NCCc3ccc(Cl)cc3)ccc21 | 35.9% | 79.6% (inactive) |
| CC(C)C[C@H](NC(=O)N1CC(=O)Nc2ccccc21)C(=O)N[C@@H](Cc1c[nH]c2ccccc12)C(=O)O | 31.3% | 69.4% (inactive) |
| Cc1ccc(C(=O)NCc2cccc(C(F)(F)F)c2)cc1S(=O)(=O)N1CCCCC1 | 25.6% | 56.7% (inactive) |
| COC(=O)c1cc(C(=O)N2CCN(c3cccc(Cl)c3)CC2)cc([N+](=O)[O-])c1 | 27% | 59.7% (inactive) |
| CCC(=O)c1ccc(OCC(=O)OC(C)C(=O)Nc2c(C)n(C)n(-c3ccccc3)c2=O)cc1 (stereo not drawn) | 40.4% | 89.5% (active) |
| COc1ccc(N2CCN(C(=O)CNC(=O)Cn3c(C)cc4ccccc4c3=O)CC2)cc1 | 33.3% | 73.7% (inactive) |
| Cc1ccc(S(C)=O)cc1-n1c(=O)n(Cc2ccccc2)c(=O)c2[nH]cnc21 (stereo not drawn) | 12.8% | 28.4% (inactive) |
| Cc1cccn2c(CN3CCNC(=O)CC3)c(C(=O)N(C)CCc3ccccc3)nc12 | 36.3% | 80.3% (inactive) |
| COc1ccc(-c2ccc(CCC(=O)O)n2CC(=O)Nc2ccccc2C)cc1 | 35.1% | 77.7% (inactive) |
| Nc1ccccc1SC1CC(=O)N(c2ccc3c(c2)OCO3)C1=O (stereo not drawn) | 34.5% | 76.4% (inactive) |
| O=C(COc1coc(CN2CCc3ccccc3C2)cc1=O)Nc1ccc(F)cc1F | 44.3% | 98.2% (active) |
| Cc1cc(C)c2nc(N3C(=O)C(O)=C(C(=O)c4ccco4)C3c3ccco3)sc2c1 (stereo not drawn) | 32.9% | 72.7% (inactive) |
| Cc1[nH][nH]c(=O)c1C(c1c(C)[nH][nH]c1=O)c1cn(Cc2ccc(Cl)c(Cl)c2)c2ccccc12 | 35.5% | 78.5% (inactive) |
| O=C(CCCCCNC(=O)N1CCn2c1nc1ccccc12)N[C@H](Cc1ccccc1)C(=O)O | 27.3% | 60.5% (inactive) |
| O=C(Nc1cc(F)ccc1F)C1CCCN(c2ncnc3c2nc2n3CCCCC2)C1 (stereo not drawn) | 32.1% | 71% (inactive) |
| Cc1cccc(Cn2cc3c(=O)n(Cc4cccc(F)c4)nc-3c3ccccc32)c1 | 38% | 84.2% (inactive) |
| COc1ccc2c(c1)c(=O)c(C(=O)c1ccc(C)cc1)cn2CC(=O)Nc1ccc(F)cc1 | 45% | 99.5% (active) |

| SMILES | activation (% of full agonist control) | activation (% of partial agonist control) |
| --- | --- | --- |
| CC(Oc1ccc(F)cc1)C(=O)Nc1cc(S(=O)(=O)N2CCOCC2)ccc1N1CCCC1 (stereo not drawn) | 33.9% | 75.1% (inactive) |
| COc1ccc(-n2c3c(cc(C(=O)NNc4ccccc4C)c2=O)C(=O)CC(C)(C)C3)cc1 | 32.7% | 72.5% (inactive) |
| Cc1ccc(C)c(S(=O)(=O)NCC(c2ccco2)N2CCc3ccccc3C2)c1 (stereo not drawn) | 29% | 64.3% (inactive) |
| O=C(c1cccc(S(=O)(=O)Nc2ccccc2Cl)c1)N1CCN(c2ccccc2O)CC1 | 28.5% | 63.2% (inactive) |
| Nc1ccc(-n2c(N)c(C(=O)NCc3ccc4c(c3)OCO4)c3nc4ccccc4nc32)cc1 | 26.3% | 58.3% (inactive) |
| CC(=O)Nc1cccc(-n2c(=O)n(Cc3ccccc3)c(=O)c3[nH]cnc32)c1 | 36.6% | 81.1% (inactive) |
| COc1ccc2c(c1)c(=O)c(C(=O)c1ccc(Cl)cc1)cn2CC(=O)Nc1ccc(F)cc1 | 32% | 70.9% (inactive) |
| CC(Oc1ccc(F)cc1)C(=O)Nc1cc(S(=O)(=O)N2CCOCC2)ccc1N1CCCCC1 (stereo not drawn) | 33.8% | 74.8% (inactive) |
| COc1cccc(NC(=O)c2ccc3c(c2)N(CC(=O)N2CCOCC2)C(=O)C(C)(C)O3)c1 | 32.5% | 71.9% (inactive) |
| CCC(=O)Nc1nonc1-c1nc2ccccc2n1Cc1cccc2ccccc12 | 25.1% | 55.5% (inactive) |
| CCOc1ccc2nc(N3C(=O)C(O)=C(C(=O)c4ccco4)C3c3ccco3)sc2c1 (stereo not drawn) | 38.5% | 85.2% (active) |
| COc1ccc(N(CC(=O)N2c3ccccc3CC2C)S(=O)(=O)c2c(C)nn(C)c2C)cc1 (stereo not drawn) | 32.3% | 71.5% (inactive) |
| COc1ccc(O)c(C(=O)c2cc(C#N)c(=O)n(-c3ccc(Cl)cc3)c2)c1 | 40% | 88.5% (active) |
| Cc1cc(C(=O)CN2C(=O)C(=O)N(Cc3ccccc3)C2=O)c(C)n1-c1ccc2c(c1)OCCO2 | 40.4% | 89.5% (active) |
| Cc1ccc(-n2ncc3c(=O)[nH]c(SCC(=O)N4CCCc5ccccc54)nc32)cc1 | 36.4% | 80.5% (inactive) |
| COc1cccc(C2CC(=O)N3CN(c4ccccc4F)CSC3=C2C#N)c1 (stereo not drawn) | 31.6% | 69.9% (inactive) |
| Cc1nc2c(sc(=S)n2Cc2ccco2)c(=O)n1CC(=O)Nc1cc(F)ccc1F | 32.4% | 71.8% (inactive) |
